In PubChem BioAssay AID624296 (National Center for Advancing Translational Sciences (NCATS), 2012):
Several values for one entry are separate records, joined by “and”; a condition that tells them apart may be missing. Equal values may be shown once. Hit rate of the full screen: of about 350,000 compounds, about 9,900 (2.8%) were called active. About 15% were inconclusive and are not listed. The call rests on the fitted dose curve; in most records, active means well fitted activation curve with a large enough effect; inconclusive means small, poorly fitted or top-dose-only effect; inactive means no such curve, though single readings can be large or run the other way. The list comes from a sample in which actives are over-represented; it also holds similar structures and randomly drawn compounds. Some structures have more than one record in an assay (separate samples or runs), and their calls can disagree.

Test: A quantitative high throughput screen for small molecules that induce DNA re-replication in MCF 10a normal breast cells. Further: nearly all actives have a fitted effect of over 50% in size. On activity, positive = re-replication: % of control where 0% means no effect.
Settings: MCF 10A DNA re-replication, Hoechst nuclear intensity, 48 h; series mostly up to 46.1 µM; activity, positive = re-replication: at the top concentration
Potency means the concentration at half of the fitted maximal effect.

SMILES	activity, positive = re-replication	Potency
O=C(COC(=O)CNC(=O)C1CCCCC1)NCc1ccccc1	-4.63% (inactive)	–
O=C(C1=C[C@H](c2coc3ccccc3c2=O)C[C@H](OCc2ccc(CO)cc2)O1)N1CCOCC1	12.5% (inactive)	–
NC(N)=N/N=C/c1ccc(Cl)c([N+](=O)[O-])c1	23.1% (inactive)	–
CCOC(=O)CCCN1CC(O)=C(c2nc3ccccc3s2)C1=N	-4.68% (inactive)	–
O=C(c1ccc(Cl)nc1)N1CCN(S(=O)(=O)c2ccc3c(c2)OCCO3)CC1	-10.9% (inactive)	–
COc1ccc(CCNC(=O)COC(=O)Cc2cccc(F)c2)cc1	2.75% (inactive)	–
COc1ccc(S(=O)(=O)N2CCC(C(=O)NCc3ccco3)CC2)cc1C	-0.313% (inactive)	–
CN(CC(=O)Nc1ccc(OC(F)F)cc1)S(=O)(=O)/C=C/c1ccccc1	-0.819% (inactive)	–
O=C(Nc1ccccc1-c1ccccc1)c1cccs1	-3.72% (inactive)	–
Cc1cccc(NC(=S)N2CCC(c3nc4ccccc4s3)CC2)c1	-2.25% (inactive)	–
Cc1cccc(NC(=O)c2sc3nc(N4CCOCC4)c4c(c3c2N)CCCC4)c1	–	2.91 µM (active)
COc1cccc(/C=C/C(=O)OCC(=O)N2CCN(c3ccccc3)CC2)c1	5.15% (inactive)	–
CCC(=O)Nc1ccc2nn(-c3ccc(F)cc3)nc2c1	2.79% (inactive)	–
S=C(Nc1ccccc1)Nc1ccc2ccccc2c1	18.6% (inactive)	–
COc1ccc(S(=O)(=O)N2CCOC2CNC(=O)C(=O)NCc2ccncc2)cc1OC (configuration not stated)	0.949% (inactive)	–
O=C(Cn1cc(C(F)(F)F)ccc1=O)Nc1ccc2c(c1)OCCO2	15% (inactive)	–
CC(=O)OCC(=O)C1(O)CCC2C3CC(C)C4=CC(=O)CCC4(C)C3C(O)CC21C (configuration not stated)	-0.434% (inactive)	–
O=C(N/N=C/c1ccc2c(c1)OCO2)C(=O)N1CCCC1	14.4% (inactive)	–
Cc1cccc(NC(=O)c2ccc([N+](=O)[O-])o2)c1	–	2.91 µM (active)
O=C(COC(=O)c1cc(S(=O)(=O)N2CCOCC2)ccc1Cl)NCCc1ccccc1	16.1% (inactive)	–
COc1cc(C2C(C(=O)c3ccc(C)o3)=C(O)C(=O)N2Cc2cccnc2)ccc1O (configuration not stated)	-2.92% (inactive)	–
O=C1COc2ccc(C(=O)COC(=O)c3ccccc3Cl)cc2N1	-6.39% (inactive)	–
CCc1ccc2c(c1)C(c1ccc([N+](=O)[O-])cc1)=NNC(c1ccccc1)=N2	1.73% (inactive)	–
COC(=O)c1c(NC(=O)c2cccs2)sc2c1CCCC2	6.88% (inactive)	–
CCOC(=O)C1CCCN(C(=O)C2CCN(S(=O)(=O)c3ccc(Cl)c(C(F)(F)F)c3)CC2)C1 (configuration not stated)	4.77% (inactive)	–

SMILES	activity, positive = re-replication	Potency
CCOC(=O)c1sc(NC(=O)CSc2nnc(-c3ccco3)o2)c(C(=O)OCC)c1C	-3% (inactive)	–
C=CC(=O)Nc1ccc(Nc2ccnc(Nc3ccc(N4CCN(C)CC4)cc3)n2)cc1	–	20.6 µM (active)
O=S(=O)(Nc1cc(Cl)ccc1N1CCOCC1)c1ccccc1Cl	8.16% (inactive)	–
c1ccc(CNc2ncnc3[nH]ncc23)cc1	7.58% (inactive)	–
CCN(CC(=O)NCc1ccc(F)cc1)S(=O)(=O)c1ccc(Cl)s1	-1.33% (inactive)	–
CS(=O)(=O)N(CC(O)Cn1c2ccccc2c2ccccc21)c1cccc2ccccc12 (configuration not stated)	–	16.4 µM (active)
Cc1ccc(N2C(=O)S/C(=C/c3cn(C)c4ccccc34)C2=O)cc1	11.6% (inactive)	–
CSc1ncccc1C(=O)NCC(c1ccco1)N1CCCCC1 (configuration not stated)	-0.472% (inactive)	–
Cc1ccc(-n2c(=O)c(C#N)cc3c(=O)n4ccccc4nc32)cc1C	–	10.3 µM (active)
CCOC(=O)[C@H]1[C@H]2COc3ccc(Br)cc3[C@@H]2N2C(=O)CN(C)C(=O)[C@@]12C	46.2% (inactive)	–
Cc1ccc(NC(=O)CC(=O)Nc2ccc(C)cc2)cc1	2.57% (inactive)	–
CCOC(=O)C1=CN(Cc2ccc(Br)cc2)S(=O)(=O)N(C)C1C (configuration not stated)	-10.6% (inactive)	–
CCOc1ccc(N2C(=O)CC(N(O)c3ccccc3)C2=O)cc1 (configuration not stated)	13.9% (inactive)	–
O=C(/C=C/c1ccco1)NC(=S)Nc1ccccc1Br	–	20.6 µM (active)
COc1cc(OC)c(C(=O)Nc2ccccc2-c2ccccc2)cc1OC	–	18.4 µM (active)
O=C(Nc1cccc(Br)c1)c1ccc2snnc2c1	8.15% (inactive)	–
Cc1ccc(CNC(=O)CC(NC(=O)c2ccccc2)c2ccccc2)cc1 (configuration not stated)	1.97% (inactive)	–
Cc1ccc(C(=O)NNC(=O)CSc2nnc3ccccn23)cc1	5.99% (inactive)	–
O=C1C=C(c2ccnc3cc(Cl)ccc23)C[C@@H](c2ccc3c(c2)OCO3)C1	-2.45% (inactive)	–
CCc1ccccc1OCC(=O)Nc1ccc2c(c1)OCCO2	3.44% (inactive)	–
CN(C)CCCNC(=O)/C=C/c1ccc(OCc2c(F)cccc2Cl)cc1	–	23.1 µM (active)
CC(C)OC(=O)CN1C(=O)C(=O)c2ccccc21	–	23.1 µM (active)
O=C(CS(=O)(=O)c1cn(Cc2cccc(F)c2)c2ccccc12)N1CCCCC1	-1.38% (inactive)	–
Cc1cccn2c(=O)c3cc(C(=O)NCC4CCCO4)c(=N)n(Cc4ccc(F)cc4)c3nc12 (configuration not stated)	–	1.84 µM (active)
Cc1cc(NC(=O)CSc2nnc(-c3ccco3)n2N)no1	0.431% (inactive)	–

SMILES	activity, positive = re-replication	Potency
O=C(Cc1ccc(Cl)cc1)c1ccccc1	2.06% (inactive)	–
COc1ccccc1C(=O)NCC(=O)OCC(=O)Nc1nnc(-c2ccccc2)o1	-0.4% (inactive)	–
CN=C(Nc1cccc(S(=O)(=O)N2CCOCC2)c1)c1ccccc1	-0.997% (inactive)	–
O=C1C=CN2CCCC2CC1 (configuration not stated)	3.86% (inactive)	–
O=C(NCCN1CCOCC1)c1ccc2c(c1)N(Cc1ccc(Cl)cc1)CCS2	-0.362% (inactive)	–
CCN1C[C@@H]2[C@@H]3C(=O)N(Cc4ccccc4)C(=O)[C@@H]3[C@](Cc3ccccc3)(C(=O)OC)N2C1=NC1CCCCC1	-4.94% (inactive)	–
COC(=O)c1cc2c(N)c(C(=O)c3ccc(Cl)cc3)sc2nc1C(OC)OC	–	20.6 µM (active)
COc1ccc(CCC(C)N2CCc3ccccc3C2)cc1 (configuration not stated)	-2.26% (inactive)	–
O=C(O)/C=C/c1cn(Cc2ccccc2)nc1-c1cccs1	-1.37% (inactive)	–
COc1ccc(-c2cc(C(=O)n3cnc4ccccc43)c3ccccc3n2)cc1	10.2% (inactive)	–
COC(=O)Cc1csc(Nc2c(C)n(C)n(-c3ccccc3)c2=O)n1	1.03% (inactive)	–
O=C1CC(C(=O)O)NC(=S)N1 (configuration not stated)	-28.6% (inactive)	–
CCCN(CC(=O)Nc1ccccc1C)C(=O)c1ccc2[nH]c3c(c2c1)CC(C)CC3 (configuration not stated)	–	1.3 µM (active)
CN(C)c1ccc(CSc2ccccc2)cc1	0.453% (inactive)	–
CCN(CC(=O)Nc1cc(Cl)ccc1C)C(=O)CSCc1ccccc1	11.4% (inactive)	–
O=C(c1ccc2c(c1)C(=O)N(Cc1ccncc1)C2=O)N1CCN(S(=O)(=O)c2ccc(OC(F)(F)F)cc2)CC1	-6.6% (inactive)	–
Fc1ccccc1COc1ccccc1CNCc1ccncc1	–	3.26 µM (active)
COc1ccc(C(=O)Nc2ccccc2C(=O)NCc2ccco2)cc1	0.301% (inactive)	–
COc1ccc(C)cc1S(=O)(=O)N1CCN(S(=O)(=O)c2cc(C(=O)O)ccc2C)CC1	5.98% (inactive)	–
CC(OC(=O)Cc1ccc(F)cc1)C(=O)N1CCc2ccccc21 (configuration not stated)	3.1% (inactive)	–
CCCOc1ccc(C(=O)CCC(=O)OC(C)C(=O)Nc2ccc(NC(C)=O)cc2)cc1 (configuration not stated)	1.31% (inactive)	–
COc1ccc(CC(=O)NCC(=O)N/N=C/c2cc(Br)ccc2OC)cc1	11% (inactive)	–
Cc1nn(-c2ccccc2)c(C)c1/C=C/C(=O)OC(C)C(N)=O (configuration not stated)	1.07% (inactive)	–
Cc1cccc(N2O[C@H]3C=CC2CCCC3)n1	-0.361% (inactive)	–
Cc1cnc(NC(=O)CSc2nnc(-c3ccc(Cl)cc3Cl)n2N)s1	-3.27% (inactive)	–

SMILES	activity, positive = re-replication	Potency
O=C(CN1C(=O)c2cccc3cccc1c23)Nc1ccccc1	–	20.6 µM (active)
O=C(COC(=O)c1ccccc1O)NCc1ccco1	1% (inactive)	–
COc1ccc(S(=O)(=O)N2CCOCC2)cc1NC(=O)CSc1cc(C)ccc1C	-1.31% (inactive)	–
CC1CC(=NNC(=O)C2COc3ccccc3O2)CC(C)(C)C1 (configuration not stated)	-1.88% (inactive)	–
CCOC(=O)N1CCN(C(=O)C2CCCN(c3ncnc4c3sc3cccc(F)c34)C2)CC1 (configuration not stated)	8.33% (inactive)	–
O=S1(=O)CCOC[C@H](Cc2ccccc2)N1Cc1ccccc1Br	12% (inactive)	–
CCOC(=O)c1cc(C#N)c(N2CCCCC2)nc1-c1ccccc1	–	13 µM (active)
COc1cc(NS(=O)(=O)c2ccc3ccccc3c2)c2ncccc2c1	–	5.17 µM (active)
C/C(=N\Nc1ccc(Cl)nn1)c1ccccc1O	-5.86% (inactive)	–
Oc1c(Cl)cc(Cl)c(Cl)c1Cc1c(O)c(Cl)cc(Cl)c1Cl	–	inactive and 920 nM (active)
COc1ccc(CC(=O)N[C@@H]2c3cc(OC)c(OC)cc3C[C@H]2OCc2ccccc2)cc1	-30.6% (inactive)	–
N#Cc1c(-c2ccccc2)cc(-c2ccccc2)nc1SCC(=O)O	-3.28% (inactive)	–
Cc1cccc(COc2ccccc2/C=N/Nc2ccc([N+](=O)[O-])cc2)c1	–	10.3 µM (active)
O=C(OCCOc1ccccc1F)c1cc(S(=O)(=O)N2CCOCC2)ccc1F	-9.85% (inactive)	–
CCN(CC(=O)Nc1ccccc1OC)C(=O)CC1CC2CCC1C2 (configuration not stated)	-1.06% (inactive)	–
CCOc1ccc(NC(=O)CN(C)C(=O)CSc2ccccc2)cc1OCC	3.05% (inactive)	–
O=C(Nc1c(Br)cc2c(c1Br)Cc1ccccc1-2)C(F)(F)F	14.3% (inactive)	–
CC1CC(C)CN(C(=O)COC(=O)c2ccc3ncsc3c2)C1 (configuration not stated)	1.27% (inactive)	–
COc1cc(/C=C2/C(=O)NN(c3cccc(Cl)c3)C2=O)cc(Br)c1O	-2.08% (inactive)	–
O=C(O)c1ccc([N+](=O)[O-])cc1Sc1ccsc1	5.85% (inactive)	–
CC(=O)c1ccc(Oc2cc(C)nc(-n3nc(C)cc3C)n2)cc1	–	4.11 µM (active)
O=C(OCC(=O)N1CCCCCC1)c1ccc(Cl)nc1	0.256% (inactive)	–
